Laboratory results published in PubChem BioAssay (Tox21).
Inconclusive results are not listed. Activity calls are given as the source filed them. Unless noted, the call rests on the fitted dose curve; in most records, active means well fitted curve in the direction sought with a large enough effect in the repeat runs; inconclusive means weak or mixed curves; inactive means no such curve, though single readings can be large; an effect the other way counts as inactive or inconclusive.

Columns and labels:
[1] = qHTS assay to identify small molecule agonists of the hypoxia (HIF-1) signaling pathway - cell viability counter screen (AID 1224844; calls by dose curve; further: nearly all actives have a fitted effect of over 50% in size)
Outline: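 HRE-bla ME-180 cells in medium with 0.5% dialyzed FBS were preincubated 5 hrs at 37C, exposed to compounds for 17 hrs, then viability was read as CellTiter-Glo luminescence after 30 min at room temperature, in the reporter wells.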

[2] = qHTS assay to identify small molecule agonists of H2AX (AID 1224845; active means well fitted activation curve with a large enough effect in the signal ratio in the repeat runs, not every such curve was filed as active; the % refers to the signal ratio)
Outline: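 Phospho-H2AX Ser139 measured by HTRF (ex 320 nm; em 665 and 620 nm) after 24 hr antibody incubation. Compounds, 15 concentrations, 0.76% DMSO, were applied to CHO-K1 cells for 3hr at 37C before lysis.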

[3] = qHTS assay to identify small molecule agonists of the hypoxia (HIF-1) signaling pathway (AID 1224846; active means well fitted activation curve with a large enough effect in the signal ratio in the repeat runs, not every such curve was filed as active; the % refers to the signal ratio)
Outline: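 HRE-bla ME-180 cells (beta-lactamase reporter under hypoxia response element) were plated at 2,000 cells/well in medium with 0.5% dialyzed FBS, rested 5 hrs, then given compounds in DMSO for 17 hrs at 37C, 5% CO2. Reporter induction was read with CCF4-AM FRET substrate.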

[4] = qHTS assay to identify small molecule antagonists of the estrogen related receptor (ERR) signaling pathway from Tox21 library (AID 1224848); further: nearly all actives have a fitted effect of over 50% in size
Outline: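 Antagonist-mode screen of the Tox21 10K library in an NTP-provided ERR reporter cell line; 18 h compound exposure at 37 C, luminescence measured with ONE-Glo.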

[5] = qHTS assay to identify small molecule agonists of the estrogen related receptor (ERR) signaling pathway from Tox21 library (AID 1224849; calls by dose curve; further: nearly all actives have a fitted effect of over 15% in size); conditions: ERR reporter cell line, ONE-Glo luciferase, 18 h; at 92.4 µM (top of the series)
Outline: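 ERR reporter cell line (NTP) seeded, rested 6 h at 37 C/5% CO2, then pinned with Tox21 compounds in DMSO. After 18 h at 37 C, ONE-Glo luciferase luminescence was read following 30 min at room temperature.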

[6] = qHTS RealTime-Glo MT Cell Viability Assay in HepG2 cells - 24 hour (AID 1224867); further: nearly all actives have a fitted effect of over 50% in size
Outline: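 Cell number in HepG2 cultures estimated from NanoLuc luminescence generated by metabolic reduction of a prosubstrate by living cells. The homogeneous, nonlytic format allowed repeated reads at 0, 8, 16, 24, 32 and 40 h of compound exposure.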

[7] = qHTS RealTime-Glo MT Cell Viability Assay in HEK293 cells - 32 hour (AID 1224868); further: top concentration of the series differs between compounds; nearly all actives have a fitted effect of over 50% in size
Outline: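 Homogeneous bioluminescent viability format in HEK293 cells (600 cells/well). Following 5 h at 37 C/5% CO2, 23 nL compound was pintooled; the signal was measured repeatedly during 40 h incubation.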

[8] = A CellTox Green Cytotoxicity Assay to monitor cytotoxicity in HEK293 cells - 0 hour (AID 1224869); further: nearly all actives have a fitted effect of over 50% in size
Outline: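 HEK293 cells premixed with CellTox Green dye were seeded at 600 cells/well and left 5 h at 37 C/5% CO2 before pin transfer of 23 nL compound in DMSO. Fluorescence from dye bound to dead-cell DNA was read during 40 h treatment.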

[9] = qHTS RealTime-Glo MT Cell Viability Assay in HepG2 cells - 40 hour (AID 1224870); further: nearly all actives have a fitted effect of over 50% in size
Outline: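 Real-time viability: cells seeded at 600 per well together with NanoLuc and cell-permeant prosubstrate, compounds added after 5 h incubation. Luminescence tracked at 0, 8, 16, 24, 32 and 40 h of exposure.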

[10] = qHTS assay to identify small molecule agonists of H2AX - cell viability counter screen (AID 1224847; calls by dose curve; further: top concentration of the series differs between compounds; nearly all actives have a fitted effect of over 30% in size)
Outline: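 Viability of CHO-K1 (wild type) cells after 3 hr compound exposure was measured by CellTiter-Glo luminescence.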
On the % scale 0 is the no-effect control and ±100 the full control effect.

Cc1c(C)c([N+](=O)[O-])c(C(C)(C)C)c([N+](=O)[O-])c1C
inactive: Potency [1] | Potency [2] | Potency [3] | Potency [4] | activity change, positive = activation [5] -6.21% | Potency [6] | Potency [7] | Potency [8] | Potency [9]

COCCOc1cc2cc(C(=O)NC3CCN(C(C)C)CC3)n(CC(=O)Nc3ccc(Cl)cn3)c2cn1
inactive: Potency [1] | Potency [2] | Potency [3] | Potency [10] | Potency [6] | Potency [7] | Potency [9]

CC1(C)CC(O)CC(C)(C)N1
inactive: Potency [1] | Potency [2] | Potency [3] | Potency [10] | Potency [6] | Potency [7] | Potency [8] | Potency [9]

COC(=O)c1ccccc1OC
inactive: Potency [1] | Potency [2] | Potency [3] | Potency [4] | activity change, positive = activation [5] 0.916% | Potency [6] | Potency [7] | Potency [8]

CCCCNS(=O)(=O)c1ccc(C)cc1
inactive: Potency [1] | Potency [2] | Potency [3] | Potency [10] | Potency [6] | Potency [8] | Potency [9]

c1cnccn1
inactive: Potency [1] | Potency [2] | Potency [3] | Potency [10] | Potency [6] | Potency [7] | Potency [8] | Potency [9]

CCC(CC)(CC(=O)Nc1cccc(/C=C/c2nc(C3CCC3)cs2)c1)C(=O)O
inactive: Potency [1] | Potency [2] | Potency [3] | Potency [10] | Potency [6] | Potency [9]

CCCCOC(=O)CC
inactive: Potency [1] | Potency [2] | Potency [3] | Potency [10] | Potency [6] | Potency [8] | Potency [9]

NC(=S)NC(N)=S
inactive: Potency [1] | Potency [2] | Potency [3] | Potency [10] | Potency [6] | Potency [8] | Potency [9]

CC(=O)OCC=C(C)C
inactive: Potency [1] | Potency [2] | Potency [3] | Potency [10] | Potency [6] | Potency [8] | Potency [9]

CN(C)Cc1ccccc1O
inactive: Potency [1] | Potency [2] | Potency [3] | Potency [4] | activity change, positive = activation [5] 0.52% | Potency [6] | Potency [8] | Potency [9]

CCCCCCCCCCOC(=O)c1ccccc1C(=O)OCCCCCCCC
inactive: Potency [1] | Potency [2] | Potency [3] | Potency [10] | Potency [6] | Potency [7] | Potency [8] | Potency [9]

CC(C(=O)O)c1ccc2c(c1)[nH]c1ccc(Cl)cc12 (stereo not given)
inactive: Potency [1] | Potency [2] | Potency [3] | Potency [10] | Potency [6] | Potency [7] | Potency [8] | Potency [9]

O=C(O)Cc1ccc2c(c1)C(=O)c1ccccc1CO2
inactive: Potency [1] | Potency [2] | Potency [3] | Potency [10] | Potency [6] | Potency [8] | Potency [9]

C=Cc1ccccc1C=C
inactive: Potency [1] | Potency [2] | Potency [3] | Potency [10] | Potency [6] | Potency [7] | Potency [8] | Potency [9]

CCCC(=O)OCOC(=O)C1=C(C)NC(C)=C(C(=O)OC)C1c1cccc(Cl)c1Cl (stereo not given)
inactive: Potency [1] | Potency [2] | Potency [3] | Potency [10] | Potency [6] | Potency [7] | Potency [8] | Potency [9]

CCO[Si](OCC)(OCC)OCC
inactive: Potency [1] | Potency [2] | Potency [3] | Potency [10] | Potency [6] | Potency [7] | Potency [9]

CCCCC(CC)COC(=O)CCCCC(=O)OCc1ccccc1 (stereo not given)
inactive: Potency [1] | Potency [2] | Potency [3] | Potency [10] | Potency [6] | Potency [7] | Potency [9]
